Hits are enriched below; roughly 12% of the tested compounds scored in any of these assays.
Cycloheximide cs = Cycloheximide Counterscreen for Small Molecule Inhibitors of Shiga Toxin; 300,000 compounds, 12% hits; cell reporter, cycloheximide protein synthesis inhibition counterscreen; max response, %; AID 2314, 2010; in the data active means max response mostly above about 13%, no sharp cut-off; inactive means mostly below about 14%; further: read at 38.3 µM for the half of the compounds with a filed dose; 0% is about no effect
Shiga inhibitor = A qHTS for Small Molecule Inhibitors of Shiga Toxin. Vero cells, Shiga toxin protein synthesis inhibition reporter. inhibition, % at 38.7 µM. 290,000 compounds, 9.2% hits. AID 2315, 2010; in the data active means inhibition mostly above about 28%, no sharp cut-off; inactive means mostly below about 43%; further: 0% is about no effect
Lassa entry inh = qHTS for Inhibitors of binding or entry into cells for Lassa Virus. Lassa virus pseudotype entry inhibition, cell reporter. Potency, µM (titrated, usually from 37.9 µM), for the others: at the highest dose activity change, negative = inhibition, usual class: inhibitors. 300,000 compounds, 1.2% hits. AID 540256, 2011; calls by dose curve; tested in HEK293 cells; further: potency means the concentration at half of the fitted maximal effect; on the % scale 0 is the no-effect control and ±100 the full control effect; nearly all actives have a fitted effect of over 50% in size
Marburg entry inh = qHTS for inhibitors of binding or entry into cells for Marburg Virus; Marburg virus pseudotyped entry inhibition, cell reporter; Potency, µM (top dose mostly 37.8 µM), for inactives: at the top dose activity change, negative = inhibition, actives largely listed as inhibitors; 300,000 compounds, 1.8% hits; AID 540276, 2011; calls by dose curve; tested in HEK293 cells; further: potency means the concentration at half of the fitted maximal effect; on the % scale 0 is the no-effect control and ±100 the full control effect
The depositor's hits bear a star; ? = inconclusive; / = no result shown; [ ] = another dose, or the depositor's remark.

SMILES	Cycloheximide cs	Shiga inhibitor	Lassa entry inh	Marburg entry inh
O=C(CSc1ncn[nH]1)c1ccc(OC(F)F)cc1	14*	21	2%	15%[46.1 µM]
CCN(c1ccccc1)S(=O)(=O)c1ccc(OC)c(NC(=O)CCc2nc3ccccc3c(=O)[nH]2)c1	/	/	-21%	?
CC(=O)Nc1ccc(/C=N/OCC(=O)Nc2ccc(C)cc2)cc1	23*	15*	?	22%
COC(=O)c1[nH]c(=O)c2ccccc2c1OCc1ccccc1	-5	-10	-1%	-33%
CC(C)(CNC(=O)c1cc(Cl)c(O)c(Cl)c1)N1CCCCC1	-3	2	7%	27%[46.1 µM]
COc1ccc(-c2coc3cc(O)cc(O)c3c2=O)cc1	50*	93*	?	?
COc1ccc(NC(=O)CSc2nncn2C)c([N+](=O)[O-])c1	-4	-9	22%	15%
COc1ccc([C@]23Cc4cc(C#N)ccc4[C@H](O2)C2=C(CC4(CCCCC4)OC2=O)O3)cc1	/	/	/	1%[14.2 µM]
O=C(Nc1ccc2c(c1)ncn2-c1ccccc1)c1ccco1	38*	45*	-17%	-5%
CCOc1ccc(N(C(=O)c2snc(C(N)=O)c2N)C(C(=O)NCC2CCCO2)c2ccco2)cc1 (stereo not given)	-7	-5	?	13µM*
COc1cccc2nc3cc(C)c(C)cc3nc12	59*	59*	/	/
CCN(CC)CCOC(=O)c1ccc(NC(=O)c2nn(-c3ccc(C)cc3)c(=O)c3c2c2ccccc2n3C)cc1	/	/	-6%[46.1 µM]	?
COc1ccc2c(c1)CC(NC(=O)Nc1c(C)cc(C)cc1C)CO2 (stereo not given)	/	/	14%[46.1 µM]	/
Cc1ccc(OCC(=O)c2cc(C)n(-c3ccccc3)c2C)c([N+](=O)[O-])n1	46*	64*	?	?
COc1cc(/C=N/NS(=O)(=O)c2ccc3ccccc3c2)ccc1OCc1ccc(C(=O)O)cc1	63*	119*	?	0.89µM*
CCOC(=O)COc1ccc(S(=O)(=O)Nc2ccc3c(c2)OCCO3)cc1	18*	16	24%	21%
CCC(C)C1NC(=O)C2CCCN2C(=O)C(CC(C)C)OC(=O)CCNC(=O)C(C)N(C)C(=O)C(C(C)C)N(C)C1=O (stereo not given)	/	/	3.2µM*	2µM*
O=C(CS(=O)(=O)Cc1ccccc1)N1CCc2ccccc2C1	16*	40	6%	7%
CCCCCC(=C/c1ccccc1)/C=N/Nc1ccc(S(=O)(=O)N2CCOCC2)cc1[N+](=O)[O-]	/	/	-21%[46.1 µM]	?
COc1ccc(OCC(=O)NCC2(N3CCN(C)CC3)CCCCC2)cc1	/	/	0%[46.1 µM]	-12%[46.1 µM]
Cc1ccc(/C(O)=C2\C(=O)C(=O)N(C)C2c2cccc([N+](=O)[O-])c2)cc1 (stereo not given)	-2	-3	14%[46.1 µM]	-1%[46.1 µM]
COc1ccc(CONS(=O)(=O)c2ccc(NC(C)=O)cc2)cc1Cl	13	-17	-51%[14.3 µM]	-8%
CC#CCCCC(=O)Nc1ccc(C(=O)O)cc1	-4	-4	29%	13%
O=C(Nc1cccc2cccnc12)c1cccc([N+](=O)[O-])c1	35*	69*	/	/
COc1ccc(OC)c(/C=C/C(=O)Nc2ccc(OC)nc2)c1	7	2	/	/
SMILES	Cycloheximide cs	Shiga inhibitor	Lassa entry inh	Marburg entry inh
COc1ccc(/C=C(/NC(=O)c2ccco2)C(=O)Nc2ccc(C(=O)O)cc2)cc1	-4	1	/	-2%[46.1 µM]
COc1ccc(C(c2nnnn2Cc2ccccc2)N2CCN(C(=O)c3ccco3)CC2)cc1 (stereo not given)	28*	-3	?	8%
CCc1ccc(C(=O)Cn2ncc(Cl)c(Cl)c2=O)cc1	17*	24	?	?
Cc1cc(Oc2ccc(C(C)(C)C)cc2)nc(N2CCOCC2)n1	-4	-5	5µM*	-23%
O=C(NC1CCCC1)c1ncn[nH]1	-1	7	18%	?
NC(=O)NC(=O)COC(=O)c1sc2ccccc2c1Cl	4	-6	/	/
Nn1cnc2cc3ccccc3cc2c1=O	18	36	/	/
COc1ccccc1CNC(=O)C1CCCN(S(=O)(=O)c2ccc3c(c2)oc(=O)n3C)C1 (stereo not given)	/	/	3%[46.1 µM]	-6%[46.1 µM]
CC(C)(C)OC(=O)N1CCC(c2c(C(=O)NCc3ccccc3)cnn2-c2cccc(F)c2)CC1	/	/	4%[46.1 µM]	/
CC(=O)N1c2ccc(S(=O)(=O)NCCC(=O)N3CCC(C)CC3)cc2CC1C (stereo not given)	2	14	/	/
N=c1n(CC(=O)c2cccc([N+](=O)[O-])c2)c2ccccc2n1Cc1ccccc1	6	15	/	?
Cc1cccc(/C=N/NC(=O)C[n+]2ccccc2)c1	/	/	7%[46.1 µM]	9%
CC(=O)N(C)c1ccc(NC(=O)C(Sc2ccccc2)c2ccccc2)cc1 (stereo not given)	18*	43*	-12%[46.1 µM]	-25%[46.1 µM]
CCOP(=S)(OCC)N1CCOCCOCCN(P(=S)(OCC)OCC)CCOCCOCC1	-1	-17	?	10µM*
Cn1c(=O)c2c(n3c4ccccc4nc13)NC(=O)CC2c1ccccc1F (stereo not given)	/	/	-14%[46.1 µM]	/
c1ccc2c(c1)nc(NCC1CCCO1)c1nnnn12 (stereo not given)	21*	58*	/	/
C#CCN1C(=O)S/C(=C/C=C/c2ccc(N(C)C)cc2)C1=O	47*	116*	?	-14%
CCCCC(=O)N/N=C/c1ccc(-c2ccc([N+](=O)[O-])cc2)o1	14	25*	-10%	-31%[46.1 µM]
Cc1cc2ncc(-c3ccccc3)nc2cc1C	39*	106*	/	/
O=C(NCCC1=CCCCC1)c1cc2c(s1)CS(=O)(=O)C2	17*	25*	0%	23%
COc1cccc(/C=C/C(=O)Nc2ccc(C(=O)Nc3cccc(S(N)(=O)=O)c3)cc2)c1OC	5	-3	/	?
CCc1cc2cc(C(=O)N3CCN(c4ccccc4)CC3)sc2s1	-2	-5	?	5%
OCCCNc1cc(-c2ccccc2)nc2cc(-c3ccc(F)cc3)nn12	10	/	?	?
CC(O)CNc1ncnc2cc(-c3ccc(F)cc3)sc12 (stereo not given)	15*	79*	?	21%[46.1 µM]
CC1CCC2(CC1)NC(=S)N(c1ccccc1)N2 (stereo not given)	24	41	?	?
SMILES	Cycloheximide cs	Shiga inhibitor	Lassa entry inh	Marburg entry inh
CCCCn1c(O)c(C(CC)=Nc2cccc(C(=O)O)c2)c(=O)[nH]c1=O	1	8	6%	-6%
O=C(Nc1ccc(Cl)cc1)Nc1cccc2nsnc12	64*	114*	/	/
O=C(Nc1ccccc1)c1ccc(S(=O)(=O)N2CCCCC2)cc1	11*	19*	/	/
Cc1ccc(C(=O)c2cn(Cc3cccc(F)c3)c3nc(C)ccc3c2=O)cc1	/	/	-3%[46.1 µM]	?
COc1ccc(C2NN=C(c3c[nH]c4ccccc34)C2O)cc1 (stereo not given)	36*	38*	/	/
Cc1ccc(NC(=O)CS(=O)CC(=O)Nc2ccccc2-c2ccc(C)o2)cc1 (stereo not given)	0	-7	-13%[46.1 µM]	?
c1ccc(CNc2ncnc3nc[nH]c23)nc1	0	4	/	/
COC(=O)c1c(-c2ccccc2)nn(-c2ccccc2)c1C(=O)OC	4	/	/	/
O=C(Nc1ccc(Cl)cc1C(F)(F)F)c1ccc(Cl)cc1	16*	32	3%	10%
O=C(C1CCCN(CCCc2ccccc2)C1)N1CCCCCC1 (stereo not given)	-2	14	-1%	6%

Screens as filed in PubChem BioAssay.
